Test results as given in PubChem BioAssay AID1794835 (Parasite Biology Lab, Institute for Biomedicine and …, 2023).
The campaign covered roughly 2,500 compounds. About 45 (2%) were called active. No stated cut-off is given here; in the data, active means inhibition mostly above about 45% (no sharp cut-off); inactive means mostly below about 37%. The entries come from a sample that favours actives as a whole.

Experiment: anti-Giardia activity of synthetic compounds – Compounds Australia Scaffold Library subset, 24/48 h, primary screen (AID 1794835);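 on inhibition: 0% = parasite counts in DMSO vehicle wells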
Conditions: Giardia lamblia BRIS/91/HEPU/1279 trophozoite counts, imaging, at 10 µM
[1] = measured here: growth inhibition at 24 h, stronger effect = higher value

## Cc1ccc(NC(=O)C2=NN(CC(=O)Nc3ccc4c(c3)OCCO4)C(=O)CC2)cc1
  inhibition: inactive

## Cc1ccc(NC(=O)c2ccc(=O)n(CCN3CCOCC3)n2)cc1
Higher = more active
  inhibition: 2.3% (inactive)
[1]
  inhibition: 1.4%

## Cc1ccc(NC(=O)c2cc3c(Cl)ccc4c3n2CCO4)cc1
Higher = more active
  inhibition: 49.3% (active)
[1]
  inhibition: 30.6%

## CCOc1ccc(NC(=O)CN2C(c3ccc(C)cc3)=CC(c3ccccc3)n3nnnc32)cc1 (configuration not stated)
  inhibition: inactive

## CCN(CC)CCN1C(=O)C(O)=C(C(=O)c2cccs2)C1c1ccc(C)o1 (configuration not stated)
Higher = more active
  inhibition: 15% (inactive)

## O=c1ccc(-c2nnco2)cn1Cc1ccc(F)c2cccnc12
  inhibition: inactive

## CC1CCN(C(=O)c2oc3ccccc3c2NC(=O)c2ccc([N+](=O)[O-])o2)CC1
Higher = more active
  inhibition: 95.2% (active)
[1]
  inhibition: 87.8%

## Cc1ccc(NC(=O)c2oc3ccccc3c2NC(=O)c2ccccc2)cc1
Higher = more active
  inhibition: 1.2% (inactive)

## CC1CCN(C(=O)c2n[nH]c(=O)c3ccccc23)CC1
  outcome: inactive
[1]
  inhibition: 4%

## Cn1cc(S(=O)(=O)N2CCN(C(=O)Cc3c[nH]c4ccccc34)CC2)cc1C(N)=O
  inhibition: inactive

## Cc1cc(NCc2ccccc2CN2CCCC2)nc(-c2ccncc2)n1
  inhibition: inactive

## COc1ccccc1N1CCN(C(=O)c2cc3c(C)nn(-c4ccc(C)cc4)c3s2)CC1
Higher = more active
  inhibition: 65.7% (active)
[1]
  inhibition: 48%

## COc1ccccc1N1CCN(C(=O)c2cc(C3CC3)[nH]n2)CC1
  outcome: inactive
[1]
  inhibition: 9.6%

## Cc1nn(-c2ccc(F)cc2)c2sc(C(=O)N3CCCCC3C(N)=O)cc12 (configuration not stated)
  inhibition: inactive

## COc1ccccc1N1CCN(C(=O)c2ccc3[nH]c(C)c(C)c3c2)CC1
Higher = more active
  inhibition: 36.6% (inactive)

## Cc1nn(Cc2ccccc2)c2sc(C(=O)N3CCN(C(=O)N4CCCCC4)CC3)cc12
Higher = more active
  inhibition: 14% (inactive)

## Cc1nn(-c2ccccc2)c2sc(C(=O)N3CCCCC3)cc12
Higher = more active
  inhibition: 39.6% (active)
[1]
  inhibition: 21.1%

## Cc1ccc(-c2ncc(C(=O)NC3CCCCCC3)c(C)n2)cc1
  outcome: inactive
[1]
  inhibition: 6.7%

## COc1cccc(CNC(=O)Cn2ccc3sccc3c2=O)c1
Higher = more active
  inhibition: 6.6% (inactive)
[1]
  inhibition: 0.5%

## COc1cccc(N2CCN(C(=O)C3CCN(c4nc(NC(C)=O)ns4)CC3)CC2)c1
Higher = more active
  inhibition: 16.2% (inactive)
[1]
  inhibition: 7.9%

## CCCc1cc(N2CCOCC2)n2nc(C)c(-c3ccccc3)c2n1
Higher = more active
  inhibition: 20.2% (inactive)

## Cc1cc(NC(=O)CN2c3ccccc3NC3=C(C(=O)CC(C)(C)C3)C2c2ccccc2)no1 (configuration not stated)
  inhibition: inactive

## Cn1cnc2onc(C(=O)NC3CCCCC3)c2c1=O
  inhibition: inactive

## O=S(=O)(c1cccc(F)c1)N1CC(OCc2cccc(F)c2)C1
Higher = more active
  inhibition: 10% (inactive)
[1]
  inhibition: 1.5%

## Cc1nc2sccn2c1-c1nc(-c2ccccc2)c(C(=O)c2ccc3c(c2)NC(=O)CO3)s1
Higher = more active
  inhibition: 7% (inactive)
[1]
  inhibition: 1.6%

## COc1ccc(C(=O)c2c(N)c(-c3nc(-c4cc(OC)ccc4OC)cs3)c3ccccn23)cc1
  outcome: inactive
[1]
  inhibition: 3.8%

## Nc1c(-c2nc(-c3ccccc3)cs2)c2ccccn2c1C(=O)c1ccc2c(c1)OCO2
Higher = more active
  inhibition: 83.1% (active)
[1]
  inhibition: 63.2%

## COc1cccc(C(=O)N2CCN(CC3CCCO3)CC2)c1 (configuration not stated)
  inhibition: inactive

## CCOc1ccc(NC(=O)N2Cc3cccn3-c3ccccc32)cc1
  inhibition: inactive

## CN1CCCN(c2ncnc3cc(Cl)ccc23)CC1
  inhibition: inactive

## N=C1C(c2nc(-c3ccc(Cl)cc3)cs2)=C(O)CN1CCc1ccccc1
  inhibition: inactive

## COc1ccc(-c2csc(-n3nccc3C(F)(F)F)n2)cc1OC
Higher = more active
  inhibition: 27.9% (inactive)
[1]
  inhibition: 8%

## COc1ccc(-c2csc(C3=C(O)CN(CC(C)(C)CN(C)C)C3=N)n2)cc1OC
Higher = more active
  inhibition: 76.8% (active)
[1]
  inhibition: 23.9%

## Cc1ccc(COCc2nn(C)c3c2CN(C(=O)Nc2ccccc2)CC3)cc1
  outcome: inactive
[1]
  inhibition: 4.7%

## CCn1cc(C(=O)NCc2ccccc2)c(=O)c2ccc(C)nc21
Higher = more active
  inhibition: 6.1% (inactive)
[1]
  inhibition: 8.9%

## Cc1ncncc1C(=O)N1CCN(CC(O)C(C)(C)C)CC1 (configuration not stated)
  inhibition: inactive

## COc1ccc(Nc2cc(C)nc(N3CCN(C(=O)Nc4cccc(OC)c4)CC3)n2)cc1
Higher = more active
  inhibition: 86.6% (active)
[1]
  inhibition: 49.4%

## COc1ccc(Nc2cc(C)nc(N3CCN(C(=O)c4ccccc4)CC3)n2)cc1
Higher = more active
  inhibition: 29.3% (inactive)
[1]
  inhibition: 5.55%

## COc1ccc(NC(=O)N2CCN(c3cc(C)nc(N4CCOCC4)n3)CC2)cc1
Higher = more active
  inhibition: 44.4% (inactive)
[1]
  inhibition: 12.7%

## CN(C)C(=O)CN1CCCN(Cc2ncc(C(C)(C)C)o2)CC1
Higher = more active
  inhibition: 1.9% (inactive)
[1]
  inhibition: 6.5%

## CCN(Cc1ccccc1)C(=O)c1cc(-c2ccccc2)n[nH]1
Higher = more active
  inhibition: 36.1% (inactive)
[1]
  inhibition: 19.1%

## Cc1noc(C)c1S(=O)(=O)N1CCC(C(=O)NCC(c2ccccc2)N(C)C)CC1 (configuration not stated)
  outcome: inactive
[1]
  inhibition: 10.5%

## Cc1nn(C)c2sc(C(=O)N3CCN(S(=O)(=O)c4ccc(Br)cc4)CC3)cc12
Higher = more active
  inhibition: 10.6% (inactive)

## CCOc1ccc(C(=O)Nc2ccc(-c3nnc4n3CCCCCC4)cc2)cc1
  inhibition: inactive

## COc1ccc(NC(=O)c2ccc(-c3cc(NC4CCCCC4)ncn3)cc2)cc1
Higher = more active
  inhibition: 51% (active)
[1]
  inhibition: 17.1%

## COc1ccc2c(c1)CCc1c-2noc1-c1ccc(NC(=O)c2cc(C)nn2C)cc1
  inhibition: inactive

## Cc1ccc(CNC(=O)N2CCN(C3=CC4=NCC(C)N4C=N3)CC2)cc1 (configuration not stated)
Higher = more active
  inhibition: 11.9% (inactive)
[1]
  inhibition: 18.7%

## Fc1ccc(C2=Nc3ccc(Cl)cc3NC(c3cccs3)=N2)cc1
  outcome: inactive
[1]
  inhibition: 23%

## Cc1ccc2c(c1)NC(c1ccc(C)o1)=NC(c1cccs1)=N2
Higher = more active
  inhibition: 54.6% (active)
[1]
  inhibition: 15.2%

## CCn1c(C2CCN(C(=O)c3ccc(Br)cc3)C2)nc2cccnc21 (configuration not stated)
  inhibition: inactive

## CCCn1c(=O)c(C)nc2cc(-c3noc(-c4cccc(NC(=O)c5ccco5)c4)n3)ccc21
  inhibition: inactive

## COc1cc(OC)c(N2CC(C(=O)N3CCc4sccc4C3)CC2=O)cc1Cl (configuration not stated)
  inhibition: inactive

## C1CCC(Sc2nnc(N3CCOCC3)s2)C1
  inhibition: inactive

## O=[N+]([O-])c1cc(F)ccc1Sc1nnc(N2CCOCC2)s1
Higher = more active
  inhibition: 60.8% (active)
[1]
  inhibition: 30.9%

## O=[N+]([O-])c1ccccc1Sc1nnnn1C1CCOCC1
Higher = more active
  inhibition: 8.6% (inactive)
[1]
  inhibition: 6.15%

## CCCC(=O)Nc1ccc2nc(N3CCCC3)cc(C(=O)O)c2c1
  inhibition: inactive

## COc1ccc(CN2CCN(C(=O)c3c(C)oc4c3C3=NCCN3C=N4)CC2)c(OC)c1OC
Higher = more active
  inhibition: 7.4% (inactive)
[1]
  inhibition: 3%

## Cc1ccccc1C(=O)Nc1cnc(N2CCNCC2)c(C(=O)N(C)Cc2ccccc2)c1
Higher = more active
  inhibition: 15.2% (inactive)
[1]
  inhibition: 10.2%

## CCC(=O)N1CCC(Oc2ccc(C(=O)N3CCOCC3)cn2)CC1
  inhibition: inactive

## Cc1nnc2n1CCN(C(=O)c1cc(Br)c[nH]1)C2
  inhibition: inactive

## COc1cc(N2CCn3c(nc4cc(Cl)ccc43)C2)ccc1NC(=O)COc1ccccc1
  inhibition: inactive

## COc1c(C)cnc(Cn2cnc([N+](=O)[O-])c2)c1C
Higher = more active
  inhibition: 83% (active)
[1]
  inhibition: 25.8%

## Cc1noc(-c2c(C)sc(C)c2S(=O)(=O)NCc2ccccc2)c1C
Higher = more active
  inhibition: 30.5% (inactive)

## Cc1ccc(C(=O)N2CCC(Oc3ncccc3C(=O)N3CCCCC3)C2)c(C)c1 (configuration not stated)
  outcome: inactive
[1]
  inhibition: 0.6%

## COc1ccc2oc(-c3noc(C(NC(=O)c4ccco4)C(C)C)n3)c(C)c2c1 (configuration not stated)
Higher = more active
  inhibition: 9.9% (inactive)
[1]
  inhibition: 18.3%

## Cc1ccc2oc(-c3noc(C(=O)NCC4CCCO4)n3)c(C)c2c1 (configuration not stated)
  outcome: inactive
[1]
  inhibition: 2%

## COc1ccc2oc(-c3noc(C(=O)NCCN4CCCCCC4)n3)c(C)c2c1
Higher = more active
  inhibition: 56.6% (active)
[1]
  inhibition: 11.6%

## Cc1cccc(-c2nc(Cn3nnc(C(=O)Nc4ccc5c(c4)OCCO5)c3N)c(C)o2)c1
  inhibition: inactive

## CCOc1ccc(CCNC(=O)c2ccc3c(c2)nc2n3CCOC2)cc1OCC
Higher = more active
  inhibition: 79.8% (active)
[1]
  inhibition: 27.2%

## CCOc1ccc(CCNC(=O)c2c(C)oc3c2C2=NCCN2C=N3)cc1OCC
Higher = more active
  inhibition: 17.8% (inactive)

## CSc1ccc(CCNC(=O)c2ccc3c(c2)nc2n3CCOC2)cc1
Higher = more active
  inhibition: 12.8% (inactive)

## Cc1ccc(-c2nc3ccccc3n2Cc2cccc(F)c2)o1
Higher = more active
  inhibition: 16.3% (inactive)
[1]
  inhibition: 22.1%

## COc1ccc(C2(C(=O)N3CCC(Cc4nc(-c5ccc(F)cc5)no4)CC3)CC2)cc1
  outcome: inactive
[1]
  inhibition: 11.4%

## C=CCn1c(SCC(=O)N2CCCCC2)nc2scc(-c3ccco3)c2c1=O
Higher = more active
  inhibition: 5.6% (inactive)
[1]
  inhibition: 6.8%

## CCCCn1nnnc1CN1CCCC1Cn1cncn1 (configuration not stated)
  outcome: inactive
[1]
  inhibition: 2%

## O=C(Nc1ccn(Cc2cccnc2)n1)c1ccc2n[nH]nc2c1
  inhibition: inactive

## O=C(Cc1csc2nc(-c3ccccc3)cn12)Nc1ccc(Cl)cc1
Higher = more active
  inhibition: 67.7% (active)
[1]
  inhibition: 47.6%

## O=C(Cn1nccc1-c1ccncc1)Nc1ccc(Cl)cc1
  inhibition: inactive

## O=C(Cc1csc2nc(-c3ccccc3)cn12)NCCc1cccs1
  outcome: inactive
[1]
  inhibition: 0.1%

## Cc1oc(-c2cccs2)nc1Cn1cccn1
  inhibition: inactive

## O=C(Cc1noc(-c2ccoc2)n1)NC1CCCCC1
Higher = more active
  inhibition: 3.1% (inactive)
[1]
  inhibition: 4.9%

## O=C(Cn1nc2c3cc(-c4ccccc4)nn3ccn2c1=O)N1CCCc2ccccc21
  inhibition: inactive

## Cc1ccc(C)c(-c2cc3c4nn(CC(=O)N(C)c5ccc(F)cc5)c(=O)n4ccn3n2)c1
Higher = more active
  inhibition: 96.3% (active)
[1]
  inhibition: 79.6%

## Cc1ccc(CNC(=O)c2ccc3nn(CC(=O)N(C)c4ccccc4)c(=O)n3c2)cc1
  inhibition: inactive

## O=S(=O)(Cc1ccc(C(F)(F)F)cc1)Cc1noc(C2CC2)n1
  outcome: inactive
[1]
  inhibition: 12.6%

## CCc1nccn1CC1CCCN1 (configuration not stated)
  outcome: inactive
[1]
  inhibition: 0.2%

## Cc1ccc(N2C(=O)N[C@@H]3C[C@]2(C)Oc2c(O)cc(C(C)(C)C)cc23)cc1C
  inhibition: inactive

## Cc1c(-c2nc(-c3ccccc3)no2)nnn1-c1cccc(Cl)c1
  inhibition: inactive

## Cc1ccc(C)c(NC(=O)Cc2nc(Cn3cnc([N+](=O)[O-])c3)cs2)c1
Higher = more active
  inhibition: 59.9% (active)
[1]
  inhibition: 8.45%

## CN(C)C(=O)Cc1nc(CN2CCc3c(ncn3C)C2)cs1
  outcome: inactive
[1]
  inhibition: 1.4%

## Cc1ccc(NC(=O)Cc2nc(-c3ccc4c(c3)CC(=O)N4C)cs2)cc1
Higher = more active
  inhibition: 10% (inactive)
[1]
  inhibition: 9.8%
